# Article PMC5540273 (PLoS ONE, 2017)
# Tested on: LIMK1
# Details: concentration: 1 μM, replicates: in singlicate; n = 1
# 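Further: KINOMEscan kinase panel screen.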
row,Structure (SMILES),%Inh [%]
1,COc1cc2ncnc(Nc3ccc(OCc4ccccc4Br)c(Cl)c3)c2cc1OC.Cl [GI261590],0
2,CSc1nn2c(=O)cc(N3CCOCC3)nc2n1Cc1cccc(Cl)c1Cl [GSK2347225],11
3,Fc1cccc(COc2ccc(Nc3ncnc4sc(-c5ccc[nH]5)cc34)cc2Cl)c1 [GW707818],9
4,Cl.O=S(=O)(c1cccc(F)c1)c1ccc(Nc2ncnc3cc(Br)sc23)cc1Cl [GSK306886],33
5,CN1c2ccc(-c3ccc(C(=O)NCCO)cc3)cc2-c2[nH]ncc2S1(=O)=O,17
6,COc1ccc(-c2nc3n(c2-c2ccncc2)CCC3)cc1 [SKF-104493],0
7,Nc1nc(-c2ccc3c(N)n[nH]c3c2)cc(N2CCCCC2)n1 [GSK2228768],0
8,Cn1ccc2ncnc(Oc3ccc(NC(=O)Nc4cccnc4)c(Cl)c3)c21,0
9,Clc1cc(Nc2ncnc3cc[nH]c23)ccc1OCc1ccccn1,0
10,Cl.Cl.c1ccc(-c2cc3ccncc3cc2OC2CCNCC2)cc1 [GSK1122999],18
11,Fc1ccc(Nc2nccc(-c3c(-c4ccc(Cl)cc4)nn4ncccc34)n2)cc1F [GW829058],0
12,C[C@H]1CC[C@@H](C(=O)Nc2ccccc2)CN1c1cc(-c2ccc3c(N)n[nH]c3c2)nc(N)n1 [GSK2283293],0
13,FC(F)(F)c1cc(Nc2nccc(-c3c(-c4ccc(Cl)cc4)nn4ncccc34)n2)ccc1Cl [GW829351],0
14,FC(F)(F)c1ccc(-c2cc(-c3c[nH]nc3-c3ccccn3)ccn2)cc1 [GW599550],7
15,Nc1nc(-c2cccnc2)c(-c2ccnc3ccccc23)s1 [GW684083],0
16,Cl.c1ccc(Cn2ncc3cc(Nc4ncnc5ccccc45)ccc32)cc1 [GW273749],0
17,O=C(NCCCN1CCCC1=O)c1cnc(NCc2cc(Cl)ccc2Cl)nc1NC1CCNCC1,0
18,Cc1ccc(O)cc1Nc1cc(C(F)(F)F)nc2ccc(-c3ccncc3)cc12 [GW630823],21

row,Structure (SMILES),%Inh [%]
1,C[C@@H]1CCN(C(=O)CO)C[C@@H]1N(C)c1ncnc2[nH]ccc12,0
2,COc1ccc(NC(=O)Nc2ccc(C)c(-c3ccc(C(=O)Nc4ccncc4)cc3)c2)cc1 [GSK1398475],0
3,O=c1cc(N2CCOCC2)nc2n(Cc3cccc(Cl)c3)ccn12 [GSK2296823],15
4,CC(C)N1CCC(n2cnc(-c3ccc(F)cc3)c2-c2ccnc(N)n2)CC1 [SB-223132],0
5,Clc1cccc(-c2nc(Nc3ccncc3)c3ccccc3n2)c1 [GW873004],54
6,COC(=O)c1c(-c2ccccc2)c2cc(Cl)ccc2c(=O)n1Cc1ccc(S(C)(=O)=O)cc1,1
7,Oc1ccc2ncnc(Nc3ccc(OCc4ccccc4)cc3)c2c1 [GI262866],0
8,COc1cc2c(Nc3cccc(NC(=O)c4ccccc4)c3)ncnc2cc1OCCCN1CCOCC1 [GSK223810],13
9,CCc1nc(-c2cccc(C)c2)c(-c2ccnc(NC(=O)c3ccccc3)c2)s1,0
10,Clc1ccc(-c2cc(-c3c[nH]nc3-c3ccccn3)ccn2)cc1 [GW681251],0
11,Nc1nc(-c2ccc3c(N)n[nH]c3c2)cc(N2CCC[C@@H](C(=O)Nc3ccccc3)C2)n1.O=C(O)C(F)(F)F.O=C(O)C(F)(F)F [GSK2288359],10
12,CCn1c(-c2ccncc2)nc2cnccc21 [SB-735216],12
13,Cn1ccc2ncnc(Nc3ccc(Oc4cccc(Cl)c4)c(Cl)c3)c21,0
14,Fc1ccc(-c2ncn(CCCNCc3ccccc3)c2-c2ccncc2)cc1,10
15,CC(C)(C)OC(=O)NC1CCCN(c2cc(-c3ccc4c(N)n[nH]c4c3)nc(N)n2)C1 (stereo not drawn) [GSK2286096],6
16,CC(=O)Nc1n[nH]c2ncc(-c3ccccc3)cc12 [SB-548492],0
17,COc1ccc(Nc2nccc(N3CCC(NC(=O)Nc4ccc5c(c4)OCO5)C3)n2)cc1 (stereo not drawn) [GSK1379745],0
18,CN1CCC(n2cnc(-c3ccc(F)cc3)c2-c2ccnc(NC3CCNCC3)n2)CC1 [SB-229482],0
